# According to PubChem BioAssay (Tox21):
# Inconclusive results are not listed. Values without a mark were called inactive. The source made the active and inactive calls. The call rests on the fitted dose curve; in most records, active means well fitted cell-killing curve with a large enough effect in the repeat runs; inconclusive means weak or mixed curves, or effect the other way; inactive means flat fitted curve, though single readings scatter.
# Assay: cAMP Responsive Elements (CRE) small molecule agonists, cell-based qHTS assay: qHTS cell viability counter screen (AID 2060914); further: nearly all actives have a fitted effect of over 50% in size
# Settings: CRE-bla HEK293T viability, CellTiter-Glo luminescence, 5 h; series mostly up to 92.4 µM; activity change, negative = cytotoxicity: at the top concentration
# Outline: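 Cytotoxicity was measured as ATP luminescence (CellTiter-Glo, 30 min at room temperature) in the same wells as the CRE-bla FRET read-out. HEK293T CRE-bla cells had 3 h compound exposure at 37C/5% CO2.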
# On the % scale 0 is the no-effect control and ±100 the full control effect.
SMILES,"activity change, negative = cytotoxicity",Potency
O=C1NCCN1CCN1CCC(c2cn(-c3ccc(F)cc3)c3ccc(Cl)cc23)CC1,-24.7% [at 42.5 µM],
O=c1oc2cc(O)ccc2c2oc3cc(O)ccc3c12,2.55%,
C1CCOC1,-0.0768%,
CCCCCCCC(=O)OCC(O)CO (stereo not given),,inactive
O=[N+]([O-])c1cccc(Cl)c1Cl,1.17%,
CCCCCCCCCCCCCC(=O)OC,2.73%,
C[N+]1(C)CCC(=C(c2ccccc2)c2ccccc2)CC1,-6.23% [at 42.5 µM],
C=COCCCCO,0.111%,
CCOCC(=O)O,,inactive
CC1=C(C(=O)O)N2C(=O)[C@@H](NC(=O)[C@H](N)c3ccccc3)[C@H]2SC1,5.23% [at 42.5 µM],
c1ccc(-c2nc[nH]c2-c2ccccc2)cc1,2.61% [at 42.5 µM],
CN1Cc2cc(C(=O)N3CCC(C4CCNCC4)CC3)ccc2N[C@@H](CC(=O)O)C1=O,-4.8% [at 42.5 µM],
Cc1ccc([N+](=O)[O-])cc1N,,inactive
O=CN(CCO)CCO,13.4%,
O=C1Cc2cc(CCN3CCN(c4nsc5ccccc45)CC3)c(Cl)cc2N1,7.82% [at 42.5 µM],
CCCCCCCCOc1ccc(C(=O)O)cc1,1.89%,
Oc1ccc(C(c2ccc(O)cc2)C(Cl)(Cl)Cl)cc1,,inactive
CSc1cnccn1,-3.67%,
CC(=O)CC(=O)Nc1ccc(S(=O)(=O)O)cc1,-15.9%,
Cc1cc(C)cc([N+](=O)[O-])c1,-0.081%,

SMILES,"activity change, negative = cytotoxicity",Potency
C=CCNCC=C,,inactive
Cc1ccc(C)c([N+](=O)[O-])c1,-0.455%,
CCCCCC1C(=O)CCC1CC(=O)OC (stereo not given),,inactive
O=C(O)CCS,1.12%,
CCN(CC)CC(=O)Nc1c(C)cccc1C,-4.4% [at 42.5 µM],
CCCOC(=O)CCCCC(=O)OCCC,2.16%,
CCCCCOC(=O)Nc1nc(=O)n([C@@H]2O[C@H](C)[C@@H](O)[C@H]2O)cc1F,1.59% [at 42.5 µM],
c1ccccc1,-16.3%,
COc1cc2ncnc(Nc3cccc(Cl)c3)c2cc1OC,4.77% [at 18.9 µM],
O=[N+]([O-])c1ccccc1Nc1ccccc1,-6.09%,
CCCCC(CC)C(=O)OCCOCCOCCOCCOC(=O)C(CC)CCCC (stereo not given),0.608%,
CCCC(C)CCC(C)=O (stereo not given),-0.0763%,
Nc1cccc(N)n1,,inactive
COc1cc(Nc2c(C#N)cnc3cc(OCCCN4CCN(C)CC4)c(OC)cc23)c(Cl)cc1Cl,-8.1% [at 42.5 µM],
C[C@]12CC[C@@H]3c4ccc(O)cc4CC[C@H]3[C@@H]1CC[C@@H]2O,,inactive
CC1CNCC(C)O1 (stereo not given),3.53%,
O=Cc1cccc(Br)c1,4.5%,
COc1ccc(COC(C)=O)cc1,-2.16%,
Cc1cc(C)c(C)cc1C,,inactive
CCC(=O)O[C@H]1[C@H](O[C@@H]2[C@@H](C)[C@H](O[C@H]3C[C@@](C)(OC)[C@@H](O)[C@H](C)O3)[C@@H](C)C(=O)O[C@H](CC)[C@@](C)(O)[C@H](O)[C@@H](C)C(=O)[C@H](C)C[C@@]2(C)O)O[C@H](C)C[C@@H]1N(C)C,2.86% [at 42.5 µM],
